eIF4E-4G inh: blocks eIF4E binding to eIF4G; TR-FRET eIF4E-eIF4GI(517-606) binding, 2 h; inhibition, % at 21.7 µM; hit rate 0.37% among 220,000;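 active means inhibition above about 30%, limit read from the data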;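 further: 0% = full FRET control wells and 100% = background wells lacking eIF4GI fragment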
eIF4H FP inh: inhibitors of RNA binding by human eIF4H | Q15056 | eIF4H fluorescence polarization binding assay | inhibition, % at 35 µM | hit rate 0.94% among 290,000 | AID 2012;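 further: calls also rest on retests at 20 µM and on dose response follow-up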
PERK inhibitor: inhibitors of human PERK kinase | CHO PERK-DD fusion, SEAP luminescence translation reporter | inhibition, % at 5.6 µM | hit rate 0.17% among 220,000 | Q9NZJ5;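 active means inhibition above the mean inhibition of all tested compounds plus 3 SD, set separately per screening campaign, cut at about 2.9% in these data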;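 further: PERK kinase domain activated by AP20187 dimerizer at 100 nM; 0% = DMSO with dimerizer and 100% = rapamycin at 8.4 µM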
MLLE-PAM2 inh: inhibitors of microRNA-mediated deadenylation, human PABP1 MLLE binding | P11940 | GST-MLLE / FITC-PAM2 fluorescence polarization | inhibition, % at 20 µM | hit rate 0.36% among 360,000; in the data active means inhibition above about 35%, passing the limit was not always enough;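 further: plate controls were DMSO wells with GST-MLLE for no effect and wells lacking GST-MLLE protein for full effect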
Target sequence (P11940 whole entry, looked up): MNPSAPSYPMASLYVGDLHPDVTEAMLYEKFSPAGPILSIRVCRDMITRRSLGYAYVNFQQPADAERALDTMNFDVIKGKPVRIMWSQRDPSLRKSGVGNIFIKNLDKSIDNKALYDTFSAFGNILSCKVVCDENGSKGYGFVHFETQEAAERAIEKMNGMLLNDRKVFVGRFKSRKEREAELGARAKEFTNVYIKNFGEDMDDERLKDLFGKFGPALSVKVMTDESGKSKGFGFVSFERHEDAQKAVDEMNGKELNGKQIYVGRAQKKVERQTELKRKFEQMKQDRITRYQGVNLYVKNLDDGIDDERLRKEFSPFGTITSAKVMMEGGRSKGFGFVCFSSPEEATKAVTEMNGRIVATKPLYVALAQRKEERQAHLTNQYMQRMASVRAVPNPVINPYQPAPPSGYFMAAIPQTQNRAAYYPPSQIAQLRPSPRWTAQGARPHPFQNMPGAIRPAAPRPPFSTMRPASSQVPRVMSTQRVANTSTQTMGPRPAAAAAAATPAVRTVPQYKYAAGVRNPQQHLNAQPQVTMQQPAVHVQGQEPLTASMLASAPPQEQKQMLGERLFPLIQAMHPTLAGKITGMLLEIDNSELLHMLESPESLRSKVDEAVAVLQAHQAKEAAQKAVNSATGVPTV
PABP FP inh: PABP-poly(A) binding inhibition; P11940; hit rate 1% among 290,000; inhibition, % at 35 µM; PABP-poly(A) RNA binding, fluorescence polarization;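 further: calls also rest on retests at 20 µM and on dose response follow-up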
Starred values were filed as active, the others as inactive; i = inactive; ? = inconclusive; · = no result given; ! = repeats disagree; [ ] = another dose, or the depositor's remark. Rows were chosen to be rich in hits. Some 1.6% of all compounds tested hit in one or more screens of this group. Unless noted, how the calls were made is not given here.

SMILES | eIF4E-4G inh | eIF4H FP inh | PERK inhibitor | MLLE-PAM2 inh | PABP FP inh
N#C/C(=C\c1ccccc1[N+](=O)[O-])C(=O)NCc1ccccc1 | 5 | 69* | 1 | 57* | 41*
O=C1SC(c2ccccc2)=N/C1=C/c1ccco1 | -2 | 50* | 2 | 1 | 18*
CC(C)(C)NC(=O)NC(=O)CN1CCN(c2ccccc2)CC1 | 3 | -4 | 1 | -2 | 5
Cc1cc2cc(CNC(=O)c3ccc(S(=O)(=O)N4CCCCC4)cc3)ccc2n1C | -7 | -20 | 1 | 49* | 45
O=C(COc1cc(Cl)ccc1Cl)Nc1ccc2c(c1)CCC2 | -4 | 64* | 0 | -12 | 6.4*
Nc1c(Cl)cc(C2=NCCn3c2c2ccc(C(F)(F)F)cc2[n+]3[O-])cc1Cl | · | · | · | 7 | ·
Cc1c(NS(=O)(=O)c2cc(C(=O)OCC(=O)c3ccccc3F)ccc2Cl)c(=O)n(-c2ccccc2)n1C | · | · | · | 18 | ·
CCCc1cc(=O)oc2cc(OC3CCCCC3=O)ccc12 (stereo not drawn) | · | 89* | · | -2 | 90*
C[C@H](CO)N1C[C@H](C)[C@@H](CN(C)S(=O)(=O)c2ccc(F)cc2)Oc2ccc(NC(=O)CCN3CCOCC3)cc2C1=O | · | · | · | -11 | ·
COc1cc(C2CC(=O)Oc3c2c(=O)n(C)c2ccccc32)ccc1O (stereo not drawn) | 3 | 64* | 0 | 3 | 23
COc1cc(NC(=O)CCS(=O)(=O)c2ccc3c(c2)oc(=O)n3C)cc(OC)c1OC | · | 4 | · | 13 | -4
Cc1nnc2ccc(-c3ccc(NS(=O)(=O)c4ccc(Cl)s4)cc3)nn12 | · | · | · | -7 | ·
O=C1c2ccccc2-c2onc3ccc(N4CCCC4)c1c23 | 34* | ? | 0 | i | -2
O=C1/C(=C/C=C/c2ccco2)SC(=S)N1c1ccc(O)cc1 | 37* | 80* | 1 | -46 | 77*
COc1cc(OC)cc(C(=O)OCC(=O)Nc2nnc(-c3ccccc3)o2)c1 | · | · | · | 8 | ·
COc1ccc(NC(=S)N/N=C2\CC(C)(C)Oc3ccc(OC)cc32)cc1 | 2 | -7 | 0 | 37* | -2
Cc1cc(N2CCC(C)CC2)c(F)cc1[N+](=O)[O-] | 3 | 0 | 0 | -1 | 8
CC(O)CNc1nc2ccccc2n1CC(=O)NCCc1ccc(Cl)cc1 (stereo not drawn) | 34* | 6 | 0 | -6 | 8
CN(Cc1ccccc1)C(=O)C(=O)c1c[nH]c2ccccc12 | · | · | · | 3 | ·
NC(=S)C(c1ccccc1)c1ncc(C(F)(F)F)cc1Cl (stereo not drawn) | · | -5 | · | 42* | 3
NC1=NC(=O)/C(=C\c2ccc(O)c([N+](=O)[O-])c2)S1 | -2 | 0 | 0 | 27 | -7
O=S(=O)(c1ccc2nc(Nc3ccccc3)ccc2c1)N1CCCCC1 | · | 10 | · | -1 | 2
O=C(CN1C(=O)NC2(CCCC2)C1=O)N1CCN(c2ccccc2Cl)CC1 | · | · | · | -12 | ·
COC(=O)C1=C(O)/C(=C\c2ccc(O)c(OC)c2)N=C1C | -1 | 56* | 1 | -35 | 83*
COc1ccc(CCNc2nc3ccccc3n3nnnc23)cc1OC | 3 | ? | 0 | 21 | 120*
SMILES | eIF4E-4G inh | eIF4H FP inh | PERK inhibitor | MLLE-PAM2 inh | PABP FP inh
COc1ccc2nc(N3CCCCC3)c(C#N)cc2c1 | 1 | 15 | 1 | 40* | 30
COc1ccc(/C=C/C(=O)NC(=S)Nc2ccc(S(=O)(=O)Nc3cc(OC)ncn3)cc2)cc1 | -10 | -6 | 1 | 23 | -6
Cc1ccsc1/C=N/n1c(-c2cccnc2)n[nH]c1=S | 35* | 4 | 0 | -25 | 7
COc1ccc(-c2sc3cc4c(cc3c2C#Cc2ccc(N)cc2)OCO4)cc1 | · | · | · | 2 | ·
CSc1nc(N(C)CCO)c2sc3nc(-c4ccco4)c4c(c3c2n1)CCC4 | 26 | 79* | 2 | 9 | 67*
CCN(CC)c1ccc(/C=N/NC(=O)c2ccc3nc[nH]c3c2)cc1 | 87* | -3 | 1 | 1 | -4
CCOC(=O)C1(C)CCCN(C(=O)c2snnc2C)C1 (stereo not drawn) | · | · | · | -1 | ·
Cc1nc(CCNC(=O)CC2C(=O)NCCN2Cc2ccccc2)sc1C (stereo not drawn) | · | 7 | · | 38* | 14
CCC(CC)NC(=O)Nc1cccc(C)c1C | 2 | -4 | 0 | 1 | -7
CC(C)(C)OC(=O)NC(Cc1ccccc1)C(=O)N1CCC(C(=O)NCC(=O)Nc2ccc(F)cc2)CC1 (stereo not drawn) | · | ? | · | 38* | ?
Brc1cccc(C2Nc3cccc4cccc(c34)N2)c1 | · | 46 | · | 14 | 19
CCc1nc2ccc(C(=O)NCCc3c[nH]c4ccccc34)cn2c1N(C=O)CCC(C)C | · | · | · | -5 | ·
N=C1/C(=C/c2cccn2-c2ccc([N+](=O)[O-])cc2)C(=O)N=C2SC=CN12 | 1 | 15 | 0 | -5 | -18
CC(=Nc1ccccc1)C1=C(O)CSC1=O | 0 | 34* | 1 | 32 | 52*
COc1ccc(-c2nn(-c3ccccc3)cc2C(=O)O)cc1 | -2 | 1 | 3.2* | -1 | 7
CNCc1ccccc1Sc1ccc(O)c(O)c1 | 23 | 36 | 1 | 40* | 17
Cc1cc(C)cc(C(=O)NCC(=O)NNC(=O)CSc2ccccc2F)c1 | · | · | · | 9 | ·
COc1ccc(/C=N/Nc2cc(N3CCCC3)nc(N3CCCC3)n2)cc1 | 0 | 23 | 0 | 54* | -10
NS(=O)(=O)c1cccc(NC(=O)CSc2nnc(C3CC3)n2-c2ccccc2)c1 | · | · | · | -8 | ·
COc1ccc(CN2CCN(C(=O)c3ccccc3C(=O)c3ccccc3)CC2)cc1OC | · | · | · | 8 | ·
O=C1/C(=C\c2ccco2)SC(=S)N1c1ccc(O)cc1 | -2 | 81* | 1 | 25 | 3
COc1ccccc1CNC(=O)CN(C)S(=O)(=O)c1cccc2cccnc12 | 96* | 0 | -1 | 5 | 5
CCOC(=O)c1c(C)[nH]c(C)c1S(=O)(=O)NC(CC)CN1CCOCC1 (stereo not drawn) | · | 94* | · | 1 | 64*
Oc1ccc(/C=N/Nc2cc(N3CCCC3)nc(N3CCCC3)n2)cc1 | -3 | 51 | -1 | 70* | ?
CC(=O)OC1CC2(C)C(CCC2(O)C(C)=O)C2CCC3C(Cl)C(=O)CCC3(C)C12 (stereo not drawn) | · | · | · | 3 | ·
NC(=O)c1cccc2c1-c1ccccc1/C2=N/NC(N)=S | · | -12 | · | 39* | 5
CCC(C)c1ccccc1N=Cc1ccc2c(c1)OCO2 (stereo not drawn) | · | -6 | · | 3 | 0
NC(=S)Nc1ccc(S(=O)(=O)c2ccc(NC(N)=S)cc2)cc1 | · | -14 | · | 43* | -5
Cc1ccc(NC2=C(N3CCOCC3)C(=O)c3ccccc3C2=O)cc1 | -4 | 0 | 3.2* | 38 | 0
CC(=O)NC(c1cccc(F)c1)c1nc(-c2cccs2)cs1 (stereo not drawn) | · | · | · | 16 | ·
